In all, about 39,000 sequences were measured (“fluorescence intensity (a.u.)”: median about 4,300, highest 2% from about 39,000 on). The entries come from a sample that favours the highest values as a whole.
molecular target: T1, OsSMF1 (Oryza sativa, UniProt Q6ZLB0 1-436); assay: protein-binding microarray (RPBM); PBS, 2% BSA, 51.3 ng/ul salmon testes DNA, 50 uM zinc acetate, 200 nM TF, 25 C, 1 h; high values mean tight binding; details: protein: recombinant; tags: N-terminal polyhistidine and DsRed monomer fusion (pET32a); chain copies: 2; label: CyDye5-dUTP incorporated in the synthesized complementary strand; 3' TTTTT single-stranded linker to array surface; dsDNA, one strand shown
T1 sequence: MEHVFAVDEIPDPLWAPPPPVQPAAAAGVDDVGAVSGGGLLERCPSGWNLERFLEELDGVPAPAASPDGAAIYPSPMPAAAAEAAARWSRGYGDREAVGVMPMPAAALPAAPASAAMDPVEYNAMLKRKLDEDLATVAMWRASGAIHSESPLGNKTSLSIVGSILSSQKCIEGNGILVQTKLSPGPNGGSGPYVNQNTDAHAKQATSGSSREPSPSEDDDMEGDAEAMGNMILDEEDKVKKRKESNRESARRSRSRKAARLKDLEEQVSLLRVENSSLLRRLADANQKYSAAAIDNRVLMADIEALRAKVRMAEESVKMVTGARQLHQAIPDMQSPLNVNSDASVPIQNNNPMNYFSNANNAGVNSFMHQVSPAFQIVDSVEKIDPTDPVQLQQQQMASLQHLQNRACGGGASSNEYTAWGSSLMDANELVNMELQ
Procedure, shortened: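 Transcription factors, each fused N-terminally to a polyhistidine tag and DsRed, were expressed in E. coli BL21-CodonPlus and purified on Ni–NTA. A custom Agilent array was made double-stranded by primer extension with Cy5-dUTP and blocked with 2% BSA. It was incubated with 200 nM protein in PBS, 2% BSA, salmon testes DNA and 50 µM zinc acetate at 25 °C for 1 h, then washed. The binding signal is per-feature fluorescence intensity (arbitrary units) read on an Axon 4000B scanner.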

| Sequence | binding signal |
| --- | --- |
| TTTATCAAAGCGTCATATATCAATGACCAGAGGTACAACACGGAGTCACCTAGTGCAG | 3940 fluorescence intensity (a.u.) |
| AAAGCAACAGCAGCCCAGCACACCACAGCACAGCGCCGCTCGGAGTCACCTAGTGCAG | 3180 fluorescence intensity (a.u.) |
| ATATACAGTACACGTTCTTGCCCTCATTGCCACATAGTACCGGAGTCACCTAGTGCAG | 4020 fluorescence intensity (a.u.) |
| GTTGACCGTCTACGTGGCATTCCACGTAGGCAGCTCATTTCGGAGTCACCTAGTGCAG | 16600 fluorescence intensity (a.u.) |
| TGCAAATTGTGCTTTTCTATTCTGTTGTGTCTTCTGCTTTCGGAGTCACCTAGTGCAG | 40700 fluorescence intensity (a.u.) |
| TCGGCGCCGCGCCGCGCCACGGAGGGTGTCACGAGACCGCCGGAGTCACCTAGTGCAG | 4790 fluorescence intensity (a.u.) |
| ATTTCATCCTTATTAGGGCCTATTTGGAGCATTGGCAGGGCGGAGTCACCTAGTGCAG | 3750 fluorescence intensity (a.u.) |
| ACAAATAAATCCTTAAATACACTAACTATCGAATGCACGCCGGAGTCACCTAGTGCAG | 41300 fluorescence intensity (a.u.) |
| GATTGAAACATCAAGGACTAAACTGAGTCTCAGATGAAACCGGAGTCACCTAGTGCAG | 58100 fluorescence intensity (a.u.) |
| GCGAAAACCCTGCATAAACATAGGAAAACACCAAGTGGGTCGGAGTCACCTAGTGCAG | 3560 fluorescence intensity (a.u.) |
| ACTCGCCTGGAAACCGTGAGATGAATTTATTAAGCCTAATCGGAGTCACCTAGTGCAG | 3930 fluorescence intensity (a.u.) |
| CCGGCCACCGCCCTCCCGCCGCACGGGCCACCGGCCACCGCGGAGTCACCTAGTGCAG | 3460 fluorescence intensity (a.u.) |
| CTGCCTCCTGTTCGCGCTCCACGCCACCACTGCCGACGAGCGGAGTCACCTAGTGCAG | 4300 fluorescence intensity (a.u.) |
| GGGTGAGTGTGTGTTGTGCGTTGTGAGTGTGTATGTGTTTCGGAGTCACCTAGTGCAG | 3730 fluorescence intensity (a.u.) |
| CCCGAGAGCGAACGGCCGTCTGCCACGTCATTTTCGCCGCCGGAGTCACCTAGTGCAG | 29700 fluorescence intensity (a.u.) |
| TTTGAGCGCCGCTCGACTATGTCATGAAGCAACGTGGCACCGGAGTCACCTAGTGCAG | 7750 fluorescence intensity (a.u.) |
| TTCTTCTTCTATTCCACGTCCACGTGTATGGCCAGGAGTTCGGAGTCACCTAGTGCAG | 16100 fluorescence intensity (a.u.) |
| GCCGGTCGAACCGCCCGAACACCTACGGTCAGACCGCTGCCGGAGTCACCTAGTGCAG | 3360 fluorescence intensity (a.u.) |
| GCTATATATTTGTTGATCAGCTAGGCTGTCAGCAGTTTAGCGGAGTCACCTAGTGCAG | 3650 fluorescence intensity (a.u.) |
| AACCAGTCGCCGCTCGCCACGTGGCACCCTCCACCTCCCTCGGAGTCACCTAGTGCAG | 50500 fluorescence intensity (a.u.) |
| AAAGGAAAGGCGCGTCACGGCGTCAGACGAGACGACGACGCGGAGTCACCTAGTGCAG | 3340 fluorescence intensity (a.u.) |
| GAAAATTTGAGCAAAATTTAGTTGAATTTGAACAAATATTCGGAGTCACCTAGTGCAG | 6670 fluorescence intensity (a.u.) |

| Sequence | binding signal |
| --- | --- |
| ACACAGCCACGCCCGTACGCAGCTACGTACGCACGCATCACGGAGTCACCTAGTGCAG | 5670 fluorescence intensity (a.u.) |
| GTTGGTGGTGGAGCGGGAGGAGGTGCCGGTGGAGGCGGTGCGGAGTCACCTAGTGCAG | 53000 fluorescence intensity (a.u.) |
| GTAGTACCATGTATTAGATGGACTTCTCCACGTTTCTCTGCGGAGTCACCTAGTGCAG | 4980 fluorescence intensity (a.u.) |
| GATTCATTTAACAATTATATGAATGTGGGAAATGCTAGAACGGAGTCACCTAGTGCAG | 44400 fluorescence intensity (a.u.) |
| GGCGTTCTGCCGCCTGGCGCCGCTCGTCACGTACGAGGACCGGAGTCACCTAGTGCAG | 3350 fluorescence intensity (a.u.) |
| TGGAGGGCAGTTTCGCTGACGTGGCGGTGTTGACCTAGTGCGGAGTCACCTAGTGCAG | 34200 fluorescence intensity (a.u.) |
| AATTGCCACGTAAGCGCCATGTCAGTGCCACGTCAAATTACGGAGTCACCTAGTGCAG | 33800 fluorescence intensity (a.u.) |
| ATCCCATCGCGCCACGCGAGCTCGATCGATCGAGGTGTGTCGGAGTCACCTAGTGCAG | 3490 fluorescence intensity (a.u.) |
| TTTCGCCATTTCCGACAATGTACTTCACCACTGATCTGAACGGAGTCACCTAGTGCAG | 64900 fluorescence intensity (a.u.) |
| CGCGACACGACACGACACGACACGACGGCACGAGCCCACCCGGAGTCACCTAGTGCAG | 4540 fluorescence intensity (a.u.) |
| TCGACCCACCGTCTGCCACGTCAGCTTGCCGCCCACCAATCGGAGTCACCTAGTGCAG | 28900 fluorescence intensity (a.u.) |
| TCCCCTCGCGGCGAACGCGCGCGCGCAACGAGAAGCCAAGCGGAGTCACCTAGTGCAG | 3200 fluorescence intensity (a.u.) |
| TTTTATTTCTACTGCCACGTAGGTGCCACGTCAACGCCACCGGAGTCACCTAGTGCAG | 49800 fluorescence intensity (a.u.) |
| CCACGCGCTCTATAAGTAGACGGCTCTTCGGCGCGTGTCACGGAGTCACCTAGTGCAG | 3400 fluorescence intensity (a.u.) |
| AAACAGAGGGGAAGAGAGAGGATCGTCGTCGACGATGATGCGGAGTCACCTAGTGCAG | 3200 fluorescence intensity (a.u.) |
| GACCTCGCGAACAGCCCACACGTACGTTACTGACGCCATACGGAGTCACCTAGTGCAG | 4360 fluorescence intensity (a.u.) |
| GAAGCCATCCACGCGGCACCATCGGACGGCTCTCGCGCCCCGGAGTCACCTAGTGCAG | 5210 fluorescence intensity (a.u.) |
| ACTGACATCGAGGCCCCACGTGTCAGTGACCCAGTTCTTTCGGAGTCACCTAGTGCAG | 13400 fluorescence intensity (a.u.) |
| CTATCCGTCCAAATTAGGCTATCTCTAAAGATTAACTAACCGGAGTCACCTAGTGCAG | 41000 fluorescence intensity (a.u.) |
| GCGGTTTCCTAGTTGACTGACCAAACAATTCATATATATTCGGAGTCACCTAGTGCAG | 6140 fluorescence intensity (a.u.) |
| TTTCGGTCATGAAAACTCAGGACCAAATTTCATCCAAATACGGAGTCACCTAGTGCAG | 29300 fluorescence intensity (a.u.) |

Reference: publication PMC7819943, “Rice protein-binding microarrays: a tool to detect cis-acting elements near promoter regions in rice”
